Experimental data taken from PubChem BioAssay AID1159580 (chemical genetic matrix, 2015).
Values joined by “and” are separate entries in the source; they are usually repeats but may differ in a detail not shown here. Equal entries are not always repeated. Screen size: about 5,500 compounds; about 2,000 (36%) were called active. Inconclusive results (about 18%) are left out. No stated cut-off is given here; in the data, active means normalized growth mostly below about 0.91 (no sharp cut-off); inconclusive means no clear call, values can overlap the other calls; inactive means mostly above about 0.92. This is one part of the list.

Test: chemical genetic growth profiling, strain panel (AID 1159580);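 further: tested at 20 µM; growth read once vehicle control cultures reached saturation at 30 °C; 1 = growth at the plate median or of vehicle wells; lower values mean less growth of the strain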
Settings: S. cerevisiae deletion strains, growth OD

Measured: normalized growth

O=C(O)CCC(=O)OC[C@@H](NC(=O)C(Cl)Cl)[C@H](O)c1ccc([N+](=O)[O-])cc1
inactive: locus YAL021C, strain ccr4, active compounds read low 0.99 | locus YAL026C, strain drs2, active compounds read low 0.993 | locus YAL030W, strain snc1, active compounds read low 0.981 | locus YBL061C, strain skt5, active compounds read low 0.971 | locus YBR009C, strain hhf1, active compounds read low 0.956 | locus YBR021W, strain FUR4, active compounds read low 1.02 | locus YBR023C, strain chs3, active compounds read low 0.976 | locus YBR171W, strain sec66, active compounds read low 0.962 | locus YBR229C, strain ROT2, active compounds read low 0.951 | locus YBR231C, strain swc5, active compounds read low 1 | locus YBR279W, strain paf1, active compounds read low 0.989 | locus YCL011C, strain gbp2, active compounds read low 0.942 | locus YCL016C, strain dcc1, active compounds read low 0.953 | locus YCL029C, strain bik1, active compounds read low 0.986 | locus YCL061C, strain MRC1, active compounds read low 0.981 | locus YCL069W, strain vba3, active compounds read low 0.982 | locus YCR088W, strain abp1, active compounds read low 0.986 | locus YDL005C, strain med2, active compounds read low 0.984 | locus YDL035C, strain GPR1, active compounds read low 0.974 | locus YDL040C, strain nat1, active compounds read low 0.996 | locus YDL074C, strain BRE1, active compounds read low 0.98 | locus YDL101C, strain DUN1, active compounds read low 0.995 | locus YDL134C, strain PPH21, active compounds read low 0.964 | locus YDL185W, strain tfp1, active compounds read low 0.96 | locus YDL192W, strain arf1, active compounds read low 0.979 | locus YDR001C, strain nth1, active compounds read low 0.975 | locus YDR069C, strain doa4, active compounds read low 1.01 | locus YDR101C, strain arx1, active compounds read low 0.963 | locus YDR137W, strain rgp1, active compounds read low 0.963 | locus YDR150W, strain NUM1, active compounds read low 0.982 | locus YDR159W, strain sac3, active compounds read low 0.997 | locus YDR162C, strain NBP2, active compounds read low 0.93 | locus YDR195W, strain ref2 1 | locus YDR297W, strain sur2, active compounds read low 0.964 | locus YDR318W, strain mcm21, active compounds read low 0.99 | locus YDR334W, strain swr1, active compounds read low 0.945 | locus YDR335W, strain msn5, active compounds read low 0.973 | locus YDR388W, active compounds read low 0.983 | locus YDR392W, strain spt3, active compounds read low 0.914 | locus YDR502C, strain sam2, active compounds read low 0.991 | locus YEL003W, strain gim4, active compounds read low 0.982 | locus YEL037C, strain rad23, active compounds read low 0.991 | locus YEL061C, strain CIN8 (second series), active compounds read low 0.987 | locus YEL061C, strain CIN8, active compounds read low 0.988 | locus YER015W, strain faa2, active compounds read low 0.989 | locus YER016W, strain bim1, active compounds read low 0.988 | locus YER110C, active compounds read low 0.964 | locus YER111C, strain swi4, active compounds read low 0.982 | locus YER155C, strain BEM2 (second series), active compounds read low 1.04 | locus YER155C, strain BEM2, active compounds read low 0.989 | locus YER167W, strain BCK2, active compounds read low 0.997 | locus YFR010W, strain ubp6, active compounds read low 0.979 | locus YGL078C, strain dbp3, active compounds read low 0.995 | locus YGL167C, strain pmr1, active compounds read low 0.974 | locus YGL173C, strain kem1, active compounds read low 0.967 | locus YGL227W, strain vid30, active compounds read low 0.977 | locus YGL240W, strain doc1, active compounds read low 1 | locus YGL248W, strain PDE1, active compounds read low 1.01 | locus YGL253W, strain hxk2, active compounds read low 0.968 | locus YGR135W, strain pre9, active compounds read low 1.03 | locus YGR229C, strain SMI1, active compounds read low 0.969 | locus YGR252W, strain gcn5, active compounds read low 1.07 | locus YHR013C, strain ard1, active compounds read low 0.955 | locus YHR027C, strain rpn1, active compounds read low 0.956 | locus YHR030C, strain SLT2, active compounds read low 0.974 | locus YHR079C, strain IRE1 (second series), active compounds read low 0.989 | locus YHR079C, strain IRE1, active compounds read low 0.961 | locus YHR094C, strain hxt1, active compounds read low 0.979 | locus YHR129C, strain ARP1, active compounds read low 0.982 | locus YHR142W, strain chs7, active compounds read low 0.926 | locus YHR200W, strain rpn10, active compounds read low 0.981 | locus YIL066C, strain RNR3, active compounds read low 0.947 | locus YIL073C, strain SPO22, active compounds read low 0.988 | locus YIL125W, strain kgd1, active compounds read low 0.983 | locus YIR030C, strain dcg1, active compounds read low 0.98 | locus YJL092W, strain hpr5, active compounds read low 0.981 | locus YJL095W, strain BCK1 (second series), active compounds read low 0.972 | locus YJL095W, strain BCK1, active compounds read low 1.04 and 0.971 | locus YJL115W, strain asf1, active compounds read low 0.969 | locus YJL129C, strain trk1, active compounds read low 0.968 | locus YJL134W, strain LCB3, active compounds read low 0.982 | locus YJL154C, strain vps35, active compounds read low 0.975 | locus YJL164C, strain tpk1, active compounds read low 0.968 | locus YJL166W, strain qcr8, active compounds read low 0.964 | locus YJL168C, strain set2, active compounds read low 0.983 | locus YJL187C, strain SWE1 (second series), active compounds read low 1 | locus YJL187C, strain SWE1, active compounds read low 0.975
